# Screening results (PubChem)
# An excerpt weighted towards active compounds, which were near 3.4% of everything screened.
# MITF inh – blocks human microphthalmia-associated transcription factor | inhibition, % at 2.6 µM | actives 0.91% (n = 650,000) | AlphaScreen MITF homodimerization, bead proximity signal | O75030; in the data active = inhibition above about 50%;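 note: 0% = vehicle wells with protein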
# TEAD-YAP block – TEAD-YAP interaction inhibition. HEK-TIYL cells, TEAD-Gal4/YAP UAS-luciferase luminescence. inhibition, % at 9.12 µM. actives 1.4% (n = 640,000). AID 1259422; in the data active = inhibition above about 32%;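 note: 0% = median of test compound wells and 100% = reference inhibitor wells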
# GPR151 ag – human GPR151 activation; PathHunter beta-arrestin GPR151 cells, luminescence; actives 1% (n = 650,000); activation, % at 11.2 µM; in the data active = activation above about 4.9%;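 note: 0% = median of compound wells and 100% = cells with positive control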
# Target sequence (Q8TDV0 whole entry, looked up): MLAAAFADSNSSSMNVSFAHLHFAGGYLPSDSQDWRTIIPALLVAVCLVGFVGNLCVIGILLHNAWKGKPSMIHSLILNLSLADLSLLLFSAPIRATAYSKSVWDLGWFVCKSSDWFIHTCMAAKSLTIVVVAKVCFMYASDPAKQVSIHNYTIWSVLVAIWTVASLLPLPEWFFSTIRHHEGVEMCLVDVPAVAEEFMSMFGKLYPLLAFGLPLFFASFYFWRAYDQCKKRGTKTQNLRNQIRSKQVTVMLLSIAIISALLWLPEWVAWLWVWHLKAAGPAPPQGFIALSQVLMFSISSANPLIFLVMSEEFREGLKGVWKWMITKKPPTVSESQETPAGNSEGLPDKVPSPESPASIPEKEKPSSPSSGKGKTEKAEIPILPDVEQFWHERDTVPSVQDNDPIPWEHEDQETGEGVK
# FBW7 act – activators of human E3 ligase FBW7; AlphaScreen FBW7–phospho-cyclin E peptide binding, activator screen; normalized activity (activation), % at 26.1 µM; actives 0.13% (n = 650,000); AID 1259310; in the data active = normalized activity above about 1.9%;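 note: purified mutant Fbw7 with reduced substrate affinity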
# GPR151 conf act – human GPR151 activation, confirmation screen. shares compounds with GPR151 ag. GPR151 PathHunter beta-arrestin cells, luminescence, 90 min; % of EA-reagent control over plate median. activation, % at 11.2 µM. 6,700 tested, under 10 active;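 active = mean percent activation across replicates above the confirmation screen cutoff of 4.91%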
# GPR119 counter – GPR119 activation, counter-screen for GPR151 activators; shares compounds with GPR151 ag; GPR119 PathHunter beta-arrestin cells, luminescence, 90 min; 0 = compound-well median, 100 = enzyme-acceptor control; activation, % at 11.2 µM; actives 0.3% (n = 6,700);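 active = mean percent activation in the counterscreen above 29.09%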;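 note: counterscreen on off-target GPR119 to flag nonselective hits from the GPR151 activator screen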
# * marks the source's active call; other numbers are inactive results; / = no result given; ! = not active in a repeat.
SMILES,MITF inh,TEAD-YAP block,GPR151 ag,FBW7 act,GPR151 conf act,GPR119 counter
COc1ccccc1-c1cnn2c(N3CCCCC3CCO)ccnc12 (stereo not given),-22,-7,-1,0,/,/
COc1ccc(S(=O)(=O)NCc2ccncc2)cc1OC,-25,8,5.4*,0,1,-6
Cn1c(N)c(S(=O)(=O)N2CCN(c3ccccc3Cl)CC2)c(=O)n(C)c1=O,7,-9,26*,0,1,3
Cc1ccc(C2=NN(C(=O)CCCC(=O)O)C(c3cc4ccc(C)cc4nc3Cl)C2)cc1 (stereo not given),-8,8,3,0,/,/
CCn1c(C(=O)O)c(CNCc2ccc(Cl)cc2)c2ccc(C)cc21,-6,-1,1,0,/,/
CCOC(=O)NC(Nc1sc2c(c1C#N)CCCCC2)(C(=O)OCC)C(F)(F)F (stereo not given),20,-4,-1,0,/,/
Cc1n[nH]c(=S)n1/N=C/c1ccc(F)cc1,3,10,5.4*,0,-2,-15
O=C(CSc1nc(N2CCCCC2)nc(N2CCCCC2)n1)Nc1ccc(F)cc1,-18,0,9.8*,0,1,-1
Cc1ccc(CNC(=O)CCCn2c(=O)c3ccccc3n(CC(N)=O)c2=O)cc1,-3,0,5.2*,0,1,4
CC(C)N1CCN(Cc2cnn(-c3ccccc3)c2)CC1CCO (stereo not given),1,5,2,0,/,/
O=C1N[C@H](CO)C(=O)N2CCN(S(=O)(=O)c3ccc4ccccc4c3)C[C@H]12,0,-5,0,1,/,/
O=C(NOC(=O)c1ccccc1Br)c1ccc(Cl)cc1,-10,8,8.0*,0,0,6
COc1ccc(S(=O)(=O)Nc2ccc(O)c(Br)c2)cc1,1,4,5.9*,0,1,12
CS(=O)(=O)N1N=C(c2ccc3nccnc3c2)CC1c1ccccc1 (stereo not given),5,-13,5.0*,0,-1,-13
O=C(N/N=C/c1ccncc1)C1CC1(c1ccccc1)c1ccccc1 (stereo not given),-25,-18,5.9*,0,0,8
O=C1N[C@@H](COCc2ccccc2)C(=O)N2CCN(C(=O)Oc3ccccc3)C[C@H]12,-6,-10,0,0,/,/
CCOP(=O)(OCC)c1nc(-c2ccco2)oc1NCc1cccnc1,0,-4,-1,0,/,/
COc1ccc(C(=O)N2CCN(Cc3c[nH]c4ccccc34)CC2)cc1OC,17,9,1,0,/,/
N#Cc1ccc(OCc2ccccc2C(=O)O)cc1,-9,-12,-3,0,/,/
CCOc1ccc(-n2nc(C(=O)Nc3ccc(OC)c(OC)c3)c3ccccc3c2=O)cc1,12,-6,5.6*,1,-1,9
Cc1ccc(-c2nc3ccccc3c(=O)n2NC(=O)c2ccco2)cc1C,-12,-1,5.4*,0,0,5
COc1cc(C2C(C(=O)OC3CCCC3)=C(C)NC3=C2C(=O)CC(c2ccc(Cl)cc2)C3)ccc1OC(C)=O (stereo not given),5,5,5.5*,0,0,0
CC(=O)NC1=NC(=O)/C(=C/c2cc(C)n(-c3ccc4c(c3)OCO4)c2C)S1,2,4,0,0,/,/
CCCCNCC(=O)NN(c1ccccc1)c1ccccc1,29,-7,0,0,/,/
CCOc1cc2nc3c4ccccc4n(CC(C)C)c3nc2cc1OCC,-4,1,-1,0,/,/
SMILES,MITF inh,TEAD-YAP block,GPR151 ag,FBW7 act,GPR151 conf act,GPR119 counter
O=c1oc2c(CN3CCOCC3)c(O)ccc2cc1-c1ccc(F)cc1,7,-4,14*,1,0,-3
CCOc1cc(/C=C2/N=C(c3cccs3)OC2=O)ccc1OS(C)(=O)=O,1,7,-1,0,/,/
CCOC(=O)C1=C(C)N=c2s/c(=C\c3ccc(Br)o3)c(=O)n2C1c1ccc(OC(C)C)cc1 (stereo not given),14,-7,5.0*,0,1,-7
CCCCN1C(=O)C(O)=C(C(C)=O)C1c1ccc(OC)cc1OC (stereo not given),10,-1,5.2*,0,1,12
CC1=C(C(=O)NCc2ccc(F)cc2)C2(CCCCCC2)OC1=O,9,6,2,0,/,/
Cc1cc(C(=O)O/N=C(\N)c2ccc(Br)cc2)ccc1[N+](=O)[O-],3,0,6.4*,0,-1,-12
Cc1ccc2oc(-c3cccc(NC(=O)c4ccc(Cl)cc4)c3)nc2c1,3,-4,1,0,/,/
N[n+]1cnn(CC(=O)c2ccc(Cl)cc2Cl)c1,-16,3,1,0,/,/
COC(=O)C1=C(C)NC2=C(C(=O)CCC2)C1c1cc(F)ccc1F (stereo not given),13,1,0,1,/,/
Cc1cc([N+](=O)[O-])ccc1N=Cc1ccc[nH]1,-3,0,0,0,/,/
COc1ccccc1-n1c(SCC(=O)Nc2ccc(F)cc2)nnc1-c1ccncc1,-9,5,1,0,/,/
OC(CNCC(O)c1ccccc1)c1ccccc1 (stereo not given),17,8,-1,0,/,/
CCCN1C(=O)/C(=C2\SC(=S)N(CCOC)C2=O)c2ccccc21,11,8,5.6*,0,1,-4
CCCC1(C)N=C(c2ccc(CC)cc2)CC(c2cc(Br)ccc2O)N1 (stereo not given),12,-2,11*,0,0,8
COc1ccc(N2CC(O)=C(c3nc4ccccc4[nH]3)C2=N)cc1Cl,0,-18,6.0*,0,0,-3
CCN(CC(=O)NCCc1ccccc1)S(=O)(=O)c1ccc2ccccc2c1,2,-2,2,0,/,/
COCCNC(=S)NCCNc1nc2c(C)cc(C)cc2cc1C#N,18,-11,-1,0,/,/
COc1ccc(/C=C2/N=C(c3ccccc3)NC2=O)cc1,-3,-15,5.2*,0,-1,-9
CCOC(=O)c1ccc(N(Cc2ccccc2)S(C)(=O)=O)cc1,13,8,1,0,/,/
CCCCCn1c(=O)c2c(nc3n(Cc4ccc(OC)cc4)c(C)cn23)n(C)c1=O,1,7,4.9*,0,-1,-7
CC(Oc1ccc(Br)cc1)C(=O)O/N=C(\N)c1ccc([N+](=O)[O-])cc1 (stereo not given),-15,-8,0,0,/,/
O=C(Cc1cn(-c2ccc(N3CCOCC3)nn2)c2ccccc12)NCCCN1CCCC1=O,-5,-8,-1,0,/,/
CCN(CC)CCn1c2c(c(SCC(=O)Nc3ccccc3OC)nc1=O)CCC2,16,6,0,0,/,/
C=CCn1c(=O)c2c(nc3n2CCCN3c2ccc(CC)cc2)n(C)c1=O,3,16,7.4*,0,0,-4
